# About 280 (0.082%) of roughly 340,000 compounds were called active. Rule as the data show it: active = inhibition mostly above about 23% (no sharp cut-off); inactive = mostly below about 18%. Only a selection was taken, and actives are over-represented in it overall.
# Biological target: 5-hydroxytryptamine receptor 5A (Homo sapiens) (UniProt P47898)
# Assay: HTR5A inverse agonists in luminescence cell assay, primary screen, counter-screen for OPRM1-OPRD1 heterodimer inverse agonist project, full-deck HTS (AID 504634);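 also: 0% = cells with DMSO and 100% = no-cell wells with DMSO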
# Conditions: HTR5A cell line, inverse agonism, at 9.3 µM, active compounds read high
# Chain of 5-hydroxytryptamine receptor 5A (Homo sapiens) (P47898 whole entry, looked up): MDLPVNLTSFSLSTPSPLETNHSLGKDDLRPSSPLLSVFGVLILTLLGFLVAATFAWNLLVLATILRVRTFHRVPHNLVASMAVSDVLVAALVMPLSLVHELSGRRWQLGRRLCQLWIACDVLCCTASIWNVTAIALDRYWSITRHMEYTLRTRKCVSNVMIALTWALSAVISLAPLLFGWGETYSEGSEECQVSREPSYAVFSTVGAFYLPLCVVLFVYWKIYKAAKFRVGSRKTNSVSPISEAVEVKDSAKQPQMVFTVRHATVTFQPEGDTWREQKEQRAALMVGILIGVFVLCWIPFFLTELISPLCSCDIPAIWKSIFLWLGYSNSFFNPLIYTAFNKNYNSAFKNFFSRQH
row,SMILES,inhibition
1,C[C@]12CCC3C(CC[C@H]4[C@H](O)[C@H](O)CC[C@]34C)C1CC[C@@H]2O (stereo not given in full),-10.8% (inactive)
2,CC(=O)OC1C2(CC3N4C(=O)C5(CO)SSC4(CC31O)C(=O)N5C)OC(C)C(C)(C)C2=O (stereo not given),97.6% (active)
3,COC(=O)C1=C(c2cc3ccccc3s2)C[C@@H]2CC[C@H]1N2C(=O)NC(C)C,5.09% (inactive)
4,COC1C(O)C(C)OC(OC2CCC3(C=O)C(CCC4C3CCC3(C)C(C5=CC(=O)OC5)CCC43O)C2)C1O (stereo not given),-11% (inactive)
5,c1ccc(C2NCc3ccccc3-n3cccc32)cc1 (stereo not given),-5.59% (inactive)

# Reference: PubChem BioAssay AID504634 (The Scripps Research Institute Molecular Screening Center, 2011)
